# The whole screen tested about 200,000 compounds, of which about 4,500 (2.2%) were called active. Not shown: some 12% with an inconclusive outcome. The list comes from a sample in which actives are over-represented; it also holds similar structures and randomly drawn compounds. A number with no mark means an inactive call. Calls follow the shape of the dose curve; as a rule, active = well fitted inhibition curve with a large enough effect; inconclusive = small, poorly fitted or top-dose-only effect, or effect the other way; inactive = flat fitted curve, though single readings scatter.
# Target: Cruzipain (Trypanosoma cruzi) (UniProt P25779)
# Sequence (P25779 123-467 limits assumed): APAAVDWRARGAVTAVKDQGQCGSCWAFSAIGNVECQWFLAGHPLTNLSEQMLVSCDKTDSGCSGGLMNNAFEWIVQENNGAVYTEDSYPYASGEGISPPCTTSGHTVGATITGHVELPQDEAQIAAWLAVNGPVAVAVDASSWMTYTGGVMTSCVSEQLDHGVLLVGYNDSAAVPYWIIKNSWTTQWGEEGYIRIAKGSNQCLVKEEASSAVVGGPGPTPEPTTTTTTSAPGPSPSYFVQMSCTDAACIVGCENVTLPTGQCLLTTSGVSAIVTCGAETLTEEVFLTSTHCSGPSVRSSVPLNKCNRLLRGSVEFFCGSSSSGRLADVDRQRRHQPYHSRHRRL
# Experiment: qHTS Assay for Promiscuous and Specific Inhibitors of Cruzain (without detergent); also: nearly all actives have a fitted effect of over 40% in size;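 as to max response, negative = inhibition: plate controls were enzyme without inhibitor for no effect and buffer without enzyme for full effect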
# Conditions: purified cruzain, Z-FR-AMC fluorescence, no detergent
# Summary of the method: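 Purified cruzain at 1.5 nM, pre-incubated 15 min with compound at room temperature in 100 mM sodium acetate pH 5.5, 5 mM DTT, 0.00005% Triton X-100. Reaction started with 2 uM Z-FR-AMC; AMC fluorescence increase over 60 s gives rate.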
# Potency is read from the fitted curve at half-maximal effect.
SMILES,"max response, negative = inhibition",Potency
COc1ccccc1/C=C/C1=NC(=C\N(C)C)/C(=O)O1,-2%,
O=C(Nc1ccc2nc(SCC(=O)N3CCc4ccccc43)sc2c1)c1ccccc1F,-3.59%,
CCS(=O)(=O)c1ncc(N(Cc2ccc(F)cc2)Cc2ccco2)c(C(=O)Nc2cc(C)ccc2C)n1,-19.1%,
O=C(NCc1ccccc1)c1ccc2c(c1)nc1n2CCCCC1,-10.7%,
CC(C)CC(NS(=O)(=O)c1ccc2c(c1)oc(=O)n2C)C(=O)NCc1ccccc1Cl (stereo unspecified),-14%,
O=C1N(Cc2ccccc2)c2ccc(Cl)cc2C1(O)c1c[nH]c2ccccc12 (stereo unspecified),18.9%,
CCOC(=O)c1cc(-c2ccccc2)n(-c2cccc(C(=O)Nc3cc(OC)cc(OC)c3)c2)c1C,-4.47%,
CCOC(=O)C1=C(O)CSC1=Nc1cccc(Cl)c1,-9.26%,
COc1ccc(CCC(=O)NCCc2csc(-c3ccc(Cl)cc3)n2)cc1,28.2%,
C/C(=C\c1ccco1)C1Nc2cccc3cccc(c23)N1,,3.16 µM (active)
COc1ccc(C2C(=O)N(C3CCCCCC3)CC(=O)N2CCc2ccc(Cl)cc2)cc1OC (stereo unspecified),10.9%,
COc1cc2c(=O)c(S(=O)(=O)c3ccc(C(C)C)cc3)cn(Cc3ccccc3C)c2cc1OC,19.9%,
CC(C)C(=O)Nc1cccc(C(=O)Nc2ccc3c(c2)OCO3)c1,-8.97%,
Cc1cc(C)c2nc(NC(=O)C3CCCO3)sc2c1 (stereo unspecified),0.42%,
CN(C(=O)c1ccc2c(c1)N(Cc1cccc(Cl)c1)C(=O)c1ccccc1S2=O)C1CCCCC1 (stereo unspecified),-3.62%,
CCOc1ccc(NC(=O)C(=O)NCCc2csc3nc(-c4ccccc4F)nn23)cc1,-1.02%,
O=c1cc(Cn2nnc(-c3ccc(Cl)cc3)n2)nc2sccn12,0.777%,
COc1ccc(OC)c(Nc2nc(-c3ccc(O)c(O)c3)cs2)c1,-16.7%,
O=C(NC1CCc2ccccc21)C12CN(Cc3ccccc3)CC1C(c1cccc([N+](=O)[O-])c1)=NO2 (stereo unspecified),,12.6 µM (active)

SMILES,"max response, negative = inhibition",Potency
Cn1cc(/C=C/c2nc3ccccc3c(=O)n2-c2ccccc2)c2ccccc21,10.3%,
O=C1OCCN1C(=O)[C@H]1[C@H](c2ccc(F)cc2)C(c2ccccc2)=NN1c1ccc(Br)cc1,,22.4 µM (active)
CN(c1ccc(C(=O)NCc2ccccn2)cc1)S(C)(=O)=O,-4.77%,
COc1cc(/C=N/NC(=O)c2ccccc2)ccc1OS(=O)(=O)c1ccccc1,-10.2%,
C=CCCC(=O)Nc1nc(C)c(-c2csc(Nc3ccc(Cl)cc3)n2)s1,,12.6 µM (active)
Cc1csc(NC(=O)c2ccc(-c3ccc(Cl)cc3Cl)o2)n1,,10 µM (active)
O=C(CNC(=O)c1ccco1)OCC(=O)c1ccccc1,-5.08%,
CC(C)OC(=O)c1c(NC(=O)c2ccco2)sc2c1CCCC2,-12.4%,
CCOc1ccccc1NC(=O)Cn1c(=O)n(Cc2ccco2)c(=O)c2sc3ccccc3c21,-0.26%,
Cc1ccc(S(=O)(=O)n2cnc3ccccc32)c(C)c1,3.08%,
CCCCC(=O)N/N=C(\C)CC(=O)Nc1cc(Cl)ccc1OC,7.24%,
CCOC(=O)c1c(C)n(S(=O)(=O)c2ccc(C)cc2C)c2ccc(NS(=O)(=O)c3ccc(C)cc3C)cc12,,1.58 µM (active)
CCOC(=O)c1cccc(NS(=O)(=O)c2cc(-c3cnc(C)o3)ccc2OC)c1,1.23%,
O=C(O)c1ccc(Cn2c(SCc3ccc(F)cc3)nc3ccncc32)cc1,2.53%,
Cc1cccc(Cn2c(=O)n(CCC(=O)NCCc3ccc(Cl)cc3)c(=O)c3sccc32)c1,0.837%,
Cc1cn(C)c(CC(=O)NCc2ccccc2)c1C(=O)O,-3.27%,
COc1cccc(CNCCSc2nnnn2C)c1OCc1ccccc1Cl,2.75%,
Cc1nn2c(=O)cc(COC(=O)CNC(=O)c3ccc(F)cc3)nc2s1,-12.1%,
O=C(NCC12CC3CC(CC(C3)C1)C2)c1cc2nc(-c3ccccc3)cc(C(F)(F)F)n2n1,-1.29%,

SMILES,"max response, negative = inhibition",Potency
O=C(Nc1cc2c3c(c1)C1CCCC1CN3CC1CCCC21)c1ccc([N+](=O)[O-])cc1 (stereo unspecified),,25.1 µM (active)
O=C(Nc1ccc2c(c1)CCC2)c1cccc(S(=O)(=O)N2CCN(c3ccc(F)cc3)CC2)c1,,20 µM (active)
Cc1nnc(NC(=O)CSc2nc3c([nH]c4ccccc43)c(=O)n2-c2cccc(Cl)c2)s1,2.35%,
C=CCNc1nnc(C)c2ccccc12,-10.1%,
Cc1[nH]nc(-c2ccc(OCc3cnn(-c4ccccc4)c3)cc2O)c1Oc1ccc(Cl)cc1,,10 µM (active)
CCCN(CCC)CCCNC(=O)Cn1cc2c(n1)-c1c(oc(C(=O)N3CCCC3)c1C)CC2,2.15%,
COc1ccc(CCNc2ncnc3onc(-c4ccc(Cl)cc4)c23)c(OC)c1,-2.97%,
Cc1ccsc1C(=O)OCC(=O)c1cc2ccccc2o1,2.71%,
Cc1ccc(NC(=O)c2ccc3[nH]c(C)cc(=O)c3c2)c(C)c1,-6.14%,
CCc1c(C)sc(NC(=O)C2c3ccccc3Oc3ccccc32)c1C(=O)OC(C)C,-24.3%,
CCOC(=O)Cn1c(N)c(C(=O)OC)sc1=S,-4.92%,
Cc1noc(C)c1S(=O)(=O)N(CC(=O)Nc1ccc2c(c1)OCCO2)c1ccc(C(C)C)cc1,0.199%,
COc1ccc(-c2nc3c4ccccc4n(CC(=O)Nc4ccc(C(C)=O)cc4)c(=O)n3n2)cc1,12.6%,
N#CCSc1nc2c(c(=O)n1Cc1ccccc1)C1(CCCC1)Cc1ccccc1-2,,12.6 µM (active)
Cc1ccc(CNC(=O)CCC(=O)N2CC(C)Sc3ccccc32)cc1 (stereo unspecified),3.17%,
Cc1cc(C)c(NC(=O)CS(=O)CC(=O)Nc2cccnc2)c(C)c1 (stereo unspecified),-6.14%,
CCCN(CCC)C(=O)C1CCCN(c2ncnc3c2nc2n3CCCCC2)C1 (stereo unspecified),9.35%,
Cc1ccc(S(=O)(=O)N2CCC(Oc3ccc(-n4cnnn4)cc3)CC2)cc1,8.75%,
